Only some compounds are listed: those with a hit (about 18% of all), similar ones and a draw of the others.
TDP1 inh – qHTS Assay for Inhibitors of Tyrosyl-DNA Phosphodiesterase (TDP1) | recombinant TDP1, AlphaScreen DNA substrate cleavage | AID 485290, 2010 | hit rate 0.28% among 350,000 | Tyrosyl-DNA phosphodiesterase 1 (Homo sapiens), Q9NUW8 | Potency, µM (highest dose often 130 µM), for the others: top-dose activity change, negative = inhibition, hits mostly inhibitors; further: nearly all actives have a fitted effect of over 40% in size
Target sequence (Q9NUW8 whole entry, looked up): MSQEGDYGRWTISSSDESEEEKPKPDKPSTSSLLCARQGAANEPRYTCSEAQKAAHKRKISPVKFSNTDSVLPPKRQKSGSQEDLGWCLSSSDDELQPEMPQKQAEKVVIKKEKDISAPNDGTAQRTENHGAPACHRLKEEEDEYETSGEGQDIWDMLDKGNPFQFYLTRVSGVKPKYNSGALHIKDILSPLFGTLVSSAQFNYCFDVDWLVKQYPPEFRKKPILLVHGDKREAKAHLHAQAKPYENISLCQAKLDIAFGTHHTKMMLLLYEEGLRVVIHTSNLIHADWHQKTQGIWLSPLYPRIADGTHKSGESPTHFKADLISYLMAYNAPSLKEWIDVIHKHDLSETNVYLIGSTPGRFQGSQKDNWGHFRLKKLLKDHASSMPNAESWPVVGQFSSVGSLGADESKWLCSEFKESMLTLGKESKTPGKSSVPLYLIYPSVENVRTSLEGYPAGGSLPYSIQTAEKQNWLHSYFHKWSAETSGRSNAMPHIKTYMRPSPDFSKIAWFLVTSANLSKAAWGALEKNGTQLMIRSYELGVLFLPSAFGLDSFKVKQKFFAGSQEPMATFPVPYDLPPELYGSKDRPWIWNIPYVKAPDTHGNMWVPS
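Signal: AlphaScreen proximity between streptavidin donor and anti-FITC acceptor beads on intact substrate. Reaction: Tdp1 1 nM, substrate 15 nM final, 5 min RT after 15 min compound preincubation.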
KAT2A inh – qHTS Assay for Inhibitors of GCN5L2. GCN5L2 HAT assay, ThioGlo1 CoA-SH fluorescence. Potency, µM (titrated, usually from 58.9 µM), for inactives: at the highest dose activity change, negative = inhibition, usual class: inhibitors. hit rate 0.21% among 390,000. AID 504327, 2011
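Compounds, pin-transferred from DMSO stocks, meet 20nM GCN5L2 for 15 min before the reaction begins with H3(1-25) peptide (75uM) and acetyl-CoA (70uM). Thiol-reactive ThioGlo1 reports CoA release over 20 min at room temperature.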
VDR inhibitor – Inhibitors of the vitamin D receptor (VDR): qHTS. VDR-SRC2-3 peptide fluorescence polarization, 2 h. Potency, µM, inactives show max response, negative = inhibition, most hits filed as inhibitors. hit rate 0.93% among 400,000
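Compounds are added to VDR with labelled SRC2-3 coactivator peptide and held 2 h at room temperature. Inhibition of the VDR–peptide interaction is then read as a change in fluorescence polarization.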
TDP1 cell CPT – qHTS for Inhibitors of human tyrosyl-DNA phosphodiesterase 1 (TDP1): qHTS in cells in presence of CPT | AID 686979, 2013 | Potency, µM (top dose mostly 46.2 µM), inactives show top-dose activity change, negative = growth inhibition, hits mostly inhibitors | hit rate 12% among 420,000 | chicken DT40 Tdp1-/-;hTDP1 cells + 20 nM CPT, ATP luminescence, 48 h; further: nearly all actives have a fitted effect of over 55% in size
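Chicken DT40 Tdp1-/- cells complemented with human TDP1, 400 cells/well, exposed to compounds plus 20 nM camptothecin for at least 48 h at 37 C; viability read as ATP content by CellTiter-Glo luminescence.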
DT40 TDP1 no CPT – qHTS for Inhibitors of human tyrosyl-DNA phosphodiesterase 1 (TDP1): qHTS in cells in absence of CPT; hit rate 15% among 420,000; Potency, µM (top dose mostly 46.2 µM), for the others: at the highest dose activity change, negative = growth inhibition, most hits filed as inhibitors; DT40 Tdp1-/- hTDP1 cells, no CPT, ATP luminescence, 48 h; further: nearly all actives have a fitted effect of over 55% in size
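Stably hTDP1-transfected Tdp1-null chicken DT40 cells were treated with library compounds minus camptothecin and grown for at least 48 hr at 37 °C, after which cellular ATP was quantified by luminescence.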
PLK1 PBD block – qHTS for Inhibitors of PLK1-PDB (polo-like kinase 1 - polo-box domain): Primary Screen; Serine/threonine-protein kinase PLK1 (Homo sapiens), P53350; Plk1 PBD binding of FITC phosphopeptide, fluorescence polarization; Potency, µM, for inactives: max response, negative = inhibition, actives largely listed as inhibitors; hit rate 2.8% among 360,000; further: series mostly up to about 57 µM; nearly all actives have a fitted effect of over 65% in size
* marks the source's active call; other numbers are inactive results; ? = inconclusive; . = not tested or not shown; ! = repeats disagree; [ ] = remark or other dose. The call rests on the fitted dose curve; in most records, active means well fitted curve in the direction sought with a large enough effect; inconclusive means small, poorly fitted or top-dose-only effect, or another doubt; inactive means no such curve, though single readings can be large; an effect the other way counts as inactive or inconclusive. On the % scale 0 is the no-effect control and ±100 the full control effect; potency means the concentration at half of the fitted maximal effect.

SMILES	TDP1 inh	KAT2A inh	VDR inhibitor	TDP1 cell CPT	DT40 TDP1 no CPT	PLK1 PBD block
Cc1cccc(CCn2c(=O)c3ccccc3n(Cc3cccc(F)c3)c2=O)c1	-2%[12.3 µM]	-21%	-22%	18µM*	23µM*	.
NC(N)=NCCC[C@H](N)C(=O)NCC(=O)N[C@@H](CC(=O)O)C(=O)O	5%	-1%	8%	.	.	.
Cc1ccc2nc(Cl)c(C3CC(c4cccs4)=NN3C(=O)CCC(=O)O)cc2c1 (stereo unspecified)	2%	-6%	-8%	-1%	5.2µM*	-15%
COc1ccc(C(=O)c2cn(Cc3ccccc3F)c3cc4c(cc3c2=O)OCCO4)cc1OC	9%	-8%	5%	?	21µM*	.
O=c1[nH]cnc2scc(-c3ccc(Br)cc3)c12	5%	2%	-3%	-8%	?	-13%
CNS(=O)(=O)c1cc(Nc2ncnc3sccc23)ccc1C	.	-5%	8%	15µM*	?	-12%
Nc1nc(=O)n(C2OC(CO)C(O)C2O)cc1Cl (stereo unspecified)	12%[56.1 µM]	4%	-5%	?	5.2µM*	.
Cc1ccc(NC2=NC3(CCCC3)N=C(N)N2)c(C)c1	2%	12%	-3%	2.9µM*	3.7µM*	-1%
COc1ccc(C2N=C(Nc3nc4ccccc4o3)NC3=C2C(=O)CC(C)(C)C3)cc1 (stereo unspecified)	0%	.	-2%	6.3µM*	6.3µM*	.
Cc1nnc(NC(=O)c2c(-c3ccccc3Cl)noc2C)s1	3%	-3%	14%	-1%	-29%	-6%
COCCNC(=O)C(c1ccc(O)cc1)N(Cc1ccccc1)C(=O)CCC(=O)Nc1nccs1 (stereo unspecified)	4%	0%	10%	2%	-11%	-2%
COc1cc2ccccc2cc1C(=O)N1CCN(c2nc3ccc(F)cc3s2)CC1	8%	-12%	-3%	16µM*	15µM*	.
Fc1cccc(NC(=S)NCc2ccc(Cl)cc2)c1	0%	-3%	-5%	?	?	-18%
CCNC(=S)N1CCc2cc(OC)c(OC)cc2C1COc1ccc(F)cc1 (stereo unspecified)	4%	-9%	-12%	-2%	-4%	-3%
CC(O)[C@H]1CN=C(N)N1CC1CCCCC1 (stereo partly specified)	.	.	?	?	-21%	27µM*
CC(C)C(=O)NNC(=O)CN1CCN(c2nc(-c3ccccc3)cs2)CC1	-8%	-3%	8%	?	-22%	-11%
CSc1nc2ccccc2n1CC(=O)Nc1ccccc1	2%	-4%	1%	5.2µM*	18µM*	1%
O=C(NCc1cccnc1)c1cccn1-c1ncc(C(F)(F)F)cc1Cl	0%	-2%	?	?	?	30µM*
Fc1ccc(-c2csc(N3CCSCC3)n2)cc1	3%	-8%	-9%	15%	-7%	-2%
Cc1ccc(C)c(NS(=O)(=O)c2cc(C(=O)NCC3CCCO3)ccc2C)c1 (stereo unspecified)	3%	1%	8%	-25%	-24%	-3%
COc1ccccc1C(=O)NCCC(=O)NCC1COc2ccccc2O1 (stereo unspecified)	2%	-7%	-2%	-7%	?	-14%
COc1cc(C)c(NC(=S)Nc2cccc(Cl)c2C)cc1OC	6%	17%	-14%	-1%	-4%	-2%
C#CCN(Cc1nc(N2CCOCC2)c2ccc(Cl)cc2n1)Cc1ccco1	.	.	.	26%[9.04 µM]	?	.
